Measurements reported in article PMC4336329 (PLoS ONE, 2015).
Out of some 310,000 compounds screened, about 14,000 (4.5%) showed an effect of 50% or more. Effects have a minus sign here. The sample as a whole holds a higher share of strong results than the screen did.

biological target: human ether-à-go-go-related gene (hERG) potassium channel (human, UniProt Q12809); assay: primary screen, population patch clamp on CHO cells stably expressing hERG; higher = less effect of the substance
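Also: peak tail current of the secondary pulse compared with the same well before compound.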

Sequence of human ether-à-go-go-related gene (hERG) potassium channel (Q12809 whole entry, looked up): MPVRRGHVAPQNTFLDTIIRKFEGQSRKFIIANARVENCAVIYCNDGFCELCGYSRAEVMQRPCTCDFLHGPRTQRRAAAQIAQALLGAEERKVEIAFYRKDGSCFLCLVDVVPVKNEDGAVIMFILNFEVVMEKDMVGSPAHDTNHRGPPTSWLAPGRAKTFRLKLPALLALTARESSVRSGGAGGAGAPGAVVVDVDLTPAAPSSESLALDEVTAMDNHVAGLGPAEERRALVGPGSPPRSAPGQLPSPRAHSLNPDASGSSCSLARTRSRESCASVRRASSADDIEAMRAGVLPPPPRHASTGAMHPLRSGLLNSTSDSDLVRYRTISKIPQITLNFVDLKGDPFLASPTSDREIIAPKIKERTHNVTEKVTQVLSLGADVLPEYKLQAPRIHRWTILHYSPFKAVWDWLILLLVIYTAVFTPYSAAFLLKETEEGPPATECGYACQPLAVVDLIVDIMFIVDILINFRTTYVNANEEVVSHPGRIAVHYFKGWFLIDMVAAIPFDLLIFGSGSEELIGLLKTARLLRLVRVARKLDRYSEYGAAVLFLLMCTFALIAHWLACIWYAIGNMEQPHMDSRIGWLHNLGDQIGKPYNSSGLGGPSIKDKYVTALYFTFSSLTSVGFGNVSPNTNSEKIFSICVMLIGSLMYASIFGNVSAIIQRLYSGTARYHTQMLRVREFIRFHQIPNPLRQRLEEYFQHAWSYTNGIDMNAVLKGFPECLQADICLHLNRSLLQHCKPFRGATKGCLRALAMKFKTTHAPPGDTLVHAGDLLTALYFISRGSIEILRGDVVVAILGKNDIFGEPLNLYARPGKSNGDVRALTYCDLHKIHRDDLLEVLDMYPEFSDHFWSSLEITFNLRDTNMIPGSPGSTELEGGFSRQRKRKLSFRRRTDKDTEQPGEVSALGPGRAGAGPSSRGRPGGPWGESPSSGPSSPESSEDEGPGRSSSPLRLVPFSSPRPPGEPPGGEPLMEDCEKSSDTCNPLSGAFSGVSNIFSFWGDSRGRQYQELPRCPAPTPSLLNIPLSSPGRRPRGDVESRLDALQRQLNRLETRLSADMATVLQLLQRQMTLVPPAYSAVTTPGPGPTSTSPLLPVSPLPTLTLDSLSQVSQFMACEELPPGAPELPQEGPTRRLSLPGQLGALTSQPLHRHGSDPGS

Row | SMILES | hERG current change (%, negative = inhibition) at 10uM [%]
1 | CC(C)Oc1ccc(C(CCNCc2ccc(O)cc2)c2ccccc2)cc1 (centres unmarked) | -58.7
2 | CCOc1cccc(CN2CCN(Cc3ccc(C)o3)C(CCO)C2)c1O (centres unmarked) | -13.1
3 | O=[N+]([O-])c1ccccc1OCC(O)CN1CCN(CC(O)COc2ccccc2[N+](=O)[O-])CC1 (centres unmarked) | -60.2
4 | COc1ccccc1CN1C[C@@H]2C[C@@H](c3cccc(C)c3)N3CCC[C@@]23C1=O | -37
5 | CCOCCCNC(=O)C(c1ccc(OC)cc1)N(Cc1ccc2c(c1)OCO2)C(=O)c1cnccn1 (centres unmarked) | 8.96
6 | CN(Cc1cccnc1)C(=O)CNC(=O)c1ccc(Cl)cc1Cl | -17.2
7 | C/C(=N/NC(=O)CNC(=O)Cc1ccc(Cl)cc1)c1ccco1 | 4.04
8 | C=CCn1c(SCC(=O)NCCc2ccccc2)nc2c([nH]c3ccccc32)c1=O | -3.29
9 | c1nc(NC2CCCCC2)c2[nH]cnc2n1 | -3.86
10 | CCOc1ccccc1-c1cc(C(=O)N/N=C/c2cccnc2)c2ccccc2n1 | -6.35
11 | OCCN(CC#CC(O)(c1ccccc1)c1ccccc1)CCO | 5.56
12 | CCOC(=O)C1CCN(CC(=O)Nc2c(C(=O)OC)[nH]c3ccc(Cl)cc23)CC1 | -15
13 | CCC(=O)Nc1ccc(N2CCN(CC)CC2)c(Cl)c1 | -3.56
14 | O=C(CNC(=S)N(Cc1ccccc1)Cc1cccnc1)NCCc1ccccc1 | -41.3
15 | O=C(Nc1ccc(F)cc1F)c1cc(=O)n(-c2ccccc2)c(=O)[nH]1 | 6.37
16 | CC(=O)c1ccc(NC(=O)CCc2nnc3ccc(NCc4ccco4)nn23)cc1 | 9.4
17 | CCOC(=O)C1CCN(C(=O)COc2ccc(Br)cc2)CC1 | -32.1
18 | COc1ccc(C(=O)COC(=O)CN2C(=O)C3C4CCC(C4)C3C2=O)cc1 (centres unmarked) | -17.9
19 | Fc1cccc(-c2oncc2-c2nnnn2-c2ccc(Cl)cc2)c1 | -13.9
20 | Cc1csc(NC(=O)c2nc(-c3ccccc3)n(-c3ccccc3)n2)n1 | -79.2
21 | CCC(=O)Nc1cccc(-c2nnc(-c3cccc(NC(=O)CC)c3)o2)c1 | 7.83
22 | Cc1ccc2oc(=O)c(/C=C(\O)C(C)(C)C)nc2c1 | 17.1

Row | SMILES | hERG current change (%, negative = inhibition) at 10uM [%]
23 | CCc1ccc(N(CC(=O)NC(C)C)C(=O)CCC(=O)Nc2nccs2)cc1 | 13.4
24 | O=S(=O)(NCCc1cn2ccccc2n1)c1ccc(-c2ccccc2)cc1 | -62
25 | C/C(=N\NC(=O)C1CC1)c1cccs1 | 9.16
26 | COc1cc(OC)cc(-c2cc3nc(C)c(CCC(=O)Nc4nc(C)cs4)c(C)n3n2)c1 | 10
27 | O=C(N/C(=C/c1ccccc1)C(=O)N1CCCCC1)c1ccccc1 | 29.9
28 | COc1cccc(CN2CCN(C(=O)c3ccc(-c4ccccc4)cc3)CC2)c1 | -38.3
29 | O=C(c1cncc(Br)c1)N1CCN(c2ccc([N+](=O)[O-])cc2)CC1 | -77
30 | Cl.c1ccc2c(NCC3CCCO3)nc(N3CCCCC3)nc2c1 (centres unmarked) | -72.9
31 | FC(F)(F)c1nc(N2CCCC2)ncc1-c1nnnn1-c1ccc(Cl)cc1 | -4.4
32 | COc1ccc(OC)c(S(=O)(=O)Nc2cc3c4c(c2)CCN4C(=O)CC3)c1 | -2.69
33 | CC(C)CC1(C)N=C(c2ccccc2)C(=S)N1 (centres unmarked) | 8.32
34 | CCOC(=O)c1c(C)[nH]c(C(=O)N2CCc3cc(OC)c(OC)cc3C2)c1C | -12.3
35 | Cc1ccc(C2=CC(=O)C[C@H](c3ccc(F)cc3)C2)cc1 | 19.4
36 | Cc1cc(C(=O)N2CCN(c3ccc(F)cc3)CC2)on1 | -14.5
37 | O=C(CSc1nc(=O)n(CCCN2CCOCC2)c2c1CCC2)Nc1ccc([N+](=O)[O-])cc1 | -60.4
38 | COC(=O)c1cccc(NC(=O)Cn2nnc3ccccc32)c1 | 0.234
39 | Cn1c(=O)cc(OCC(=O)N2CCN(c3ccccc3F)CC2)c2ccccc21 | -17.5
40 | CCN(CC)CCCn1c2c(c(SCC(=O)N3CCc4ccccc43)nc1=O)CCC2 | -78.6
41 | CC(=O)Nc1ccc(C2C(=O)c3ccccc3C2=O)cc1 | 21.4
42 | COc1ccc2nc(NC(=O)C(NS(=O)(=O)c3cccs3)C(C)C)sc2c1 (centres unmarked) | 8.73
43 | C(=N\Nc1nc(N2CCCC2)nc(N2CCCC2)n1)/c1ccncc1 | 2.85
44 | Cn1c(=O)c2[nH]c(COc3ccc(C(C)(C)C)cc3)nc2n(C)c1=O | -55.1

Row | SMILES | hERG current change (%, negative = inhibition) at 10uM [%]
45 | Cc1ccc(N(CC(=O)N2CCOCC2)S(=O)(=O)c2ccccc2)cc1 | -2.35
46 | C=CCOc1ccc(C(=O)n2cc(C(=O)OC)c3ccccc32)cc1 | 9.62
47 | COc1ccccc1CCCNC(=O)C1CCC(=O)N(CCCN2CCCC2=O)C1 (centres unmarked) | 14
48 | CCCC(=O)NCCc1nc2cc([N+](=O)[O-])ccc2n1C | -16.4
49 | Fc1ccc(N2CCN(C3=Nc4cccc5cccc3c45)CC2)cc1 | -77
50 | Cl.Cn1c(=N)n(CC(O)c2ccco2)c2ccccc21 (centres unmarked) | -9.79
51 | C=CCc1ccc(OC)c(OC)c1 | 23.8
52 | Cc1cc(C)nc(N2CCN(C(=O)CCC(=O)Nc3nnc(CC(C)C)s3)CC2)n1 | -6.7
53 | CCOC(=O)c1nc(C)n(-c2ccc(Cl)cc2Cl)n1 | 8.75
54 | CC1(C)C(=O)Nc2ccccc2N1C(=O)COc1ncnc2c(Cl)cc(Cl)cc12 | -9.51
55 | O=C(Nc1ccccc1OC(F)F)c1cc2c(s1)CCC2 | -16.4
56 | CC1(C)NC(=O)N(CCOc2ccc([N+](=O)[O-])cc2)C1=O | -37.6
57 | O=C(O)C(=O)O.O=C(c1ccccc1F)N1CCN(Cc2ccc3c(c2)OCO3)CC1 | 6.48
58 | CCOc1ccc(C2c3[nH]c4ccccc4c3CCN2Cc2cn(CC)nc2C)cc1 (centres unmarked) | -63.6
59 | O=C(N/N=C/c1cn(-c2ccccc2)nc1-c1cccs1)c1ccncc1 | -10.2
60 | O=c1oc2ccccc2c(Cl)c1CN1CCCCC1 | 24.1
61 | Cc1ccc(S(=O)(=O)N2CCOCC2)c2nsnc12 | -3.38
62 | O=C(O)CCCNc1cc(N2CCN(C(=O)c3ccco3)CC2)c2noc3c2c1C(=O)c1ccccc1-3 | 19
63 | COC(=O)c1sccc1NC(=O)c1c(C)c(-c2cccc(Cl)c2)nc2ccccc12 | 16.7
64 | Cc1sc2ncnc(NCC(C)(C)N3CCOCC3)c2c1C | -71.7
65 | COc1ccc(C(C)NC(=S)NCc2ccc(F)cc2)cc1OC (centres unmarked) | -5.63
66 | O=C(CCC(=O)c1cccs1)OCC(=O)N1CCN(C(=O)c2ccco2)CC1 | -2.34

Row | SMILES | hERG current change (%, negative = inhibition) at 10uM [%]
67 | Cn1c(=O)c2c(nc(SCc3cccnc3)n2Cc2ccccc2)n(C)c1=O | -17.6
68 | Oc1cccnc1Sc1cccc(C(F)(F)F)c1 | 18.6
69 | CCCCN(CCCNC(=O)c1ccc(CS(=O)(=O)c2ccc(OC)cc2)o1)Cc1ccccc1 | -67.4
70 | Cc1ccc(NC(=O)COC(=O)[C@H](C)NC(N)=O)c(C)c1 | 15.1
71 | O=C(O)C1CC=CCC1C(=O)Nc1ccc(Oc2ccc(Cl)cc2)cc1 (centres unmarked) | 7.55
72 | CN(C)CCCN(C(=O)c1ccco1)c1nc2c(F)cc(F)cc2s1.Cl | -72.2
73 | COc1ccc2c(=O)c3c(=O)n(Cc4ccco4)c(-c4ccccc4)nc3oc2c1 | -32.2
74 | COc1ccc(CCN(C)C2CCCN(S(=O)(=O)c3ccccc3)C2)cc1OC (centres unmarked) | -77.2
75 | CC(C)CCN1CCC(n2nccc2NC(=O)c2ccc3c(c2)OCO3)CC1 | -5.16
76 | COc1ccc(-c2cc(C)no2)cc1S(=O)(=O)NCc1cccc(C)c1 | -41.5
77 | OC(COc1ccc2cc(Br)ccc2c1)CN1CCCC1 (centres unmarked) | -70.2
78 | CCOC(=O)c1sc(NC(=O)CSc2nccc(C)n2)c(C#N)c1C | -4.68
79 | COc1ccc(-c2cn(Cc3ccc(C(N)=O)cc3)c(-c3ccncc3)n2)cc1 | -60.1
80 | CC1(C)CC(=O)c2cc(OCC(=O)NCCCN3CCN(c4ccccc4F)CC3)ccc2O1 | -47.4
81 | O=C(COC(=O)c1ccc(Cl)c(S(=O)(=O)N2CCCC2)c1)NCc1cccs1 | -39.8
82 | N#CC(=C=[N-])c1nc2ccccc2nc1-[n+]1ccccc1 | -2.11
83 | COc1cccc(CC2(CO)CCN(Cc3cnc(N4CCOCC4)s3)CC2)c1 | -54.7
84 | CN1CCN(CCNC(=O)Nc2ccc([N+](=O)[O-])cc2)CC1 | -25.7
85 | Nc1nonc1C(=O)NCCNc1ccc([N+](=O)[O-])cc1 | -21.9
86 | N#Cc1nc(COc2ccc(F)cc2)oc1NCCN1CCOCC1 | -12.9
